# Test results: PubChem BioAssay (NCATS)
# Values joined by “and” are separate entries in the source; they are usually repeats but may differ in a detail not shown here. Identical values can stand only once. Unmarked numbers belong to inactive results. Records with an inconclusive call do not appear. Active and inactive are the calls of the source. Unless noted, calls come from the whole dose curve; as a rule, active = well fitted curve in either direction with a large enough effect (not every such curve was filed as active); inconclusive = small, poorly fitted or top-dose-only effect, or another doubt; inactive = flat fitted curve, though single readings scatter.
# What was measured:
# [1] = AP1 Signaling Pathway (AID 357);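 note: ME-180 reporter cells stimulated with EGF at its EC50 level; % is set by controls: 0 for no effect and ±100 for the full control effect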
# Outline: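 First, ME-180 AP-1-bla cells were cultured overnight at 37 °C in low-serum Opti-MEM. Next, titrated compounds with EC50 EGF were incubated 5 hours. Finally, CCF4 was added for 2.5 hours and the 460/530 nm ratio recorded.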
# [2] = target: Cytochrome P450 1A2 (Homo sapiens) (UniProt P05177); assay: p450-cyp1a2 (AID 410; calls by dose curve; note: potency is the fitted concentration of half-maximal effect;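 for activity change, negative = inhibition: -100% = full effect of reference inhibitor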)
# Sequence of Cytochrome P450 1A2 (Homo sapiens) (P05177 whole entry, looked up): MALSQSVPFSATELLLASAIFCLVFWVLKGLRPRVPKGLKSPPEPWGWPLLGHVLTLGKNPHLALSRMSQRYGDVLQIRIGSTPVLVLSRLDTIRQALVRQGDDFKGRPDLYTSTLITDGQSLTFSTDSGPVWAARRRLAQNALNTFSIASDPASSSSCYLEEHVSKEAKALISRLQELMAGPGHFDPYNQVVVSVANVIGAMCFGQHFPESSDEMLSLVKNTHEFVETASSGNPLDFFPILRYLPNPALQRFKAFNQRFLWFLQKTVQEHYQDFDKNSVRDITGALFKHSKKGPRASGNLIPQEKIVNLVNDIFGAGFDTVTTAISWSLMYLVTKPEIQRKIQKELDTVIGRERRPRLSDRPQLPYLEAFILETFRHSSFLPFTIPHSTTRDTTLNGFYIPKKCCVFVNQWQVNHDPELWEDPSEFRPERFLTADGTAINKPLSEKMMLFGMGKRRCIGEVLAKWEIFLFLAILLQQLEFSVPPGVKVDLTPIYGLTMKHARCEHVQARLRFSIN
# Outline: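 20nM CYP1A2 with 100uM Luciferin-ME (at Km) in 100mM KPO4; compound preincubated 10 min, NADPH regeneration added, 60 min at room temperature. Luciferin quantified by luminescence after detection reagent; normalized to 57 uM furafylline.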
# [3] = NFAT Signaling Pathway (AID 444); conditions: Jurkat NFAT-bla M1, carbachol, beta-lactamase ratio, 5 h;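 note: carbachol stimulus at about its EC50 of 1 µM final; % is set by controls: 0 for no effect and ±100 for the full control effect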
# Outline: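 Read-out: CCF4 FRET ratio (460 nm/530 nm) after 1 h RT dye loading, used for %activity and AC50 from titration series. Cells: Jurkat NFAT-β-lactamase/M1 line, treated with compound plus 1 uM carbachol for 5 h, 37 °C.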
# [4] = Cell Viability - BJ (AID 421; calls by dose curve;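 note: potency is the fitted concentration of half-maximal effect; cells exposed to compound for 40 hours at 37 °C before readout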); conditions: BJ fibroblast viability, qHTS
# Outline: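 Quantitative HTS: ATP depletion in BJ cells after 40 hr compound exposure in complete culture medium, detected with CellTiter-Glo; AC50 from standard Hill fits.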
# [5] = Cell Viability - Jurkat (AID 426;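 active = dose-dependent loss of cell ATP signal giving a full or clear fitted curve, ranked by lower potency value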;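 note: potency is the fitted concentration of half-maximal effect; cells exposed to compound for 40 hours at 37 °C before ATP read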); conditions: qHTS
# Outline: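 Jurkat (Clone E6-1) cells, 5000/well in complete medium, exposed to compounds for 40 hr at 37C; intracellular ATP measured by CellTiter-Glo luminescence after 20 min at room temperature. AC50 from Hill fits.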
# [6] = Cell Viability - Hek293 (AID 427;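 active = compounds whose dose-response curve shows a full or clear partial loss of cell viability, called from curve shape rather than a numeric limit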;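 note: potency is the fitted concentration of half-maximal effect; cells exposed to compound for 40 hours at 37 °C before reading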); conditions: qHTS
# Outline: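 AC50 values derive from Hill-modelled concentration-response of ATP-based luminescence, normalized between DMSO-only and 100 uM tamoxifen controls. Cells were exposed in complete culture medium for 40 hr at 37 °C before detection.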
# [7] = Cell Viability - HepG2 (AID 433; calls by dose curve;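 note: potency is the fitted concentration of half-maximal effect; potency for ATP loss meaning cytotoxicity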); conditions: qHTS
# Outline: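 ATP luminescence (CellTiter-Glo) after 40 h compound exposure, 37 °C, HepG2, 1500 cells/well, complete medium. Normalized: DMSO = basal, 100 uM tamoxifen = 100% inhibition. AC50 via standard Hill equation.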
# [8] = Cell Viability - MRC5 (AID 434; calls by dose curve;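 note: potency is the fitted concentration of half-maximal effect; potency reflects cytotoxicity seen as loss of intracellular ATP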); conditions: MRC5 lung fibroblast viability, qHTS
# Outline: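 qHTS cytotoxicity in human lung fibroblast MRC5 cells; 40 hr treatment, 37 °C; cellular ATP by luciferase luminescence; DMSO = 0%, 100 uM tamoxifen = 100% inhibition; Hill-fit AC50.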
# [9] = Cell Viability - SK-N-SH (AID 435; calls by dose curve; note: potency is the fitted concentration of half-maximal effect); conditions: SK-N-SH neuroblastoma cell viability qHTS
# Outline: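 CellTiter-Glo ATP luminescence, 20 min RT read; cells pre-plated 5 hr, compound 40 hr at 37 °C, 1500 cells/well, complete medium. Normalized DMSO = 0, 100 uM tamoxifen = 100% inhibition; Hill-fit AC50.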
# [10] = target: Lysosomal acid glucosylceramidase (Homo sapiens) (UniProt P04062); assay: Glucocerebrosidase-p2 (AID 348; in the data active = potency below about 10 µM; note: potency is the fitted concentration of half-maximal effect); conditions: purified GBA, blue fluorogenic substrate, 40 min
# Sequence of Lysosomal acid glucosylceramidase (Homo sapiens) (P04062 whole entry, looked up): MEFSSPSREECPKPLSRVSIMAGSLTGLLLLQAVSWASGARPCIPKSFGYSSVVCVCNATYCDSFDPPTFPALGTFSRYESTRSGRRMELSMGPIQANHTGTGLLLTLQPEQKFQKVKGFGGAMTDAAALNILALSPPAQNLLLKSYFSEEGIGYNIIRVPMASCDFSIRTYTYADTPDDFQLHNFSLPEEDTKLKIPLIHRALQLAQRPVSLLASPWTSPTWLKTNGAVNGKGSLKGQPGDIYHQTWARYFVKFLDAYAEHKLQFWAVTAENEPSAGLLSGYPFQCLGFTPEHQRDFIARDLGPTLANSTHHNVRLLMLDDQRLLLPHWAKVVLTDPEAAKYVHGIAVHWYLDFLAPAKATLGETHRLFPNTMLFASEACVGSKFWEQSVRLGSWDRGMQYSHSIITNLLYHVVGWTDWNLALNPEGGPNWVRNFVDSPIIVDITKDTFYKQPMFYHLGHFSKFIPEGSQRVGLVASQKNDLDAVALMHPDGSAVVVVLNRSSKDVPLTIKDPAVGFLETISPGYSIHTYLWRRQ
# Outline: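 Compounds titrated from 0.6 nM upwards against 0.2 nM enzyme in pH 5.9 citric acid/KH2PO4, taurocholate, tween-20; blue fluorogenic substrate 80 uM, 40 min room temperature, stopped and read Ex 365/Em 440 for AC50.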
# [11] = at 17.2 µM (top of the series) unless noted
compound,measurement,setting,value
Cc1cc(-c2ccccc2)nnc1NCCN1CCOCC1,outcome,[1],inactive
same,Potency,[2],10 µM (active)
same,"activity change, negative = inhibition",[3]; [11],-10.7% and -25.7%
CCCCNc1ccc(C(=O)OCCOCCOCCOCCOCCOCCOCCOCCOCCOC)cc1,outcome,[1],inactive
same,Potency,[2],inactive
same,"activity change, negative = inhibition",[3]; [11],-6.05%
CCCc1ncc(C[n+]2ccccc2C)c(N)n1,outcome,[1],inactive
same,Potency,[2],inactive
same,"activity change, negative = inhibition",[3]; [11],-11.4%
CCCN(CCC)S(=O)(=O)c1ccc(C(=O)O)cc1,outcome,[1],inactive
same,Potency,[2],inactive
same,Potency,[4],> 92 µM
same,Potency,[5],> 92 µM
same,Potency,[6],> 92 µM
same,Potency,[7],> 92 µM
same,Potency,[8],> 92 µM
same,Potency,[9],> 92 µM
same,"activity change, negative = inhibition",[3]; [11],1.18% and -1.81%
NS(=O)(=O)Cc1noc2ccccc12,outcome,[1],inactive
same,Potency,[2],inactive
same,"activity change, negative = inhibition",[3]; [11],-5.42% [at 38 µM]
C[N+]1(C)CCC(=C(c2ccccc2)c2ccccc2)CC1,outcome,[1],inactive
same,Potency,[2],inactive
CCN(CC)CCNC(=O)COc1ccc(OC)cc1,outcome,[1],inactive
same,"activity change, negative = inhibition",[3]; [11],-21.8%
Nc1ccc(C(=O)NCC(=O)O)cc1,outcome,[1],inactive
same,Potency,[2],inactive
same,"activity change, negative = inhibition",[3]; [11],3.72%
CCOc1ccc(NC(C)=O)cc1,outcome,[1],inactive
same,Potency,[4],> 92 µM
same,Potency,[5],> 92 µM
same,Potency,[6],> 92 µM
same,Potency,[7],> 92 µM
same,Potency,[8],> 92 µM
same,Potency,[9],> 92 µM
same,"activity change, negative = inhibition",[3]; [11],3.42%
O=C(CCCN1CC=C(n2c(=O)[nH]c3ccccc32)CC1)c1ccc(F)cc1,outcome,[1],inactive
same,Potency,[2],inactive
same,"activity change, negative = inhibition",[3]; [11],-14.9%
CCc1cc(Cl)c(OC)c(C(=O)NC[C@@H]2CCCN2CC)c1O,outcome,[1],inactive
same,Potency,[2],3.98 µM (active)
COc1ccc(C(=O)c2ccccc2)c(O)c1,outcome,[1],inactive
same,Potency,[2],1.58 µM (active)
same,Potency,[4],> 92 µM
same,Potency,[5],> 92 µM
same,Potency,[6],> 92 µM
same,Potency,[7],> 92 µM
same,Potency,[8],> 92 µM
same,Potency,[9],> 92 µM
same,"activity change, negative = inhibition",[3]; [11],-6.2%
Cc1c(-c2ccccc2)oc2c(C(=O)OCCN3CCCCC3)cccc2c1=O,outcome,[1],inactive
same,Potency,[2],6.31 µM (active)
same,"activity change, negative = inhibition",[3]; [11],-3.52%
CCN(CC)CCNc1ccc(CO)c2sc3ccccc3c(=O)c12,outcome,[1],inactive
same,Potency,[2],0.126 µM (active)
same,"activity change, negative = inhibition",[3]; [11],-29.8%
COc1ccc(C(Cl)=C(c2ccc(OC)cc2)c2ccc(OC)cc2)cc1,outcome,[1],inactive
same,Potency,[2],inactive
same,Potency,[4],> 92 µM
same,Potency,[6],> 92 µM
same,Potency,[7],> 92 µM
same,Potency,[8],> 92 µM
same,Potency,[9],> 92 µM
NS(=O)(=O)c1cc(C(=O)O)cc(N2CCCC2)c1Oc1ccccc1,outcome,[1],inactive
same,Potency,[2],inactive
same,"activity change, negative = inhibition",[3]; [11],-7.88%
N=C(N)N1CCc2ccccc2C1,outcome,[1],inactive
same,Potency,[2],inactive
same,"activity change, negative = inhibition",[3]; [11],-7.74%
CCOC(=O)c1ccc(N)cc1,outcome,[1],inactive
same,Potency,[2],2 µM (active)
same,"activity change, negative = inhibition",[3]; [11],-2.56%
CN1CCC[C@@H]1CCO[C@](C)(c1ccccc1)c1ccc(Cl)cc1,outcome,[1],inactive
same,Potency,[2],inactive
CN(C)CCC[C@@]1(c2ccc(F)cc2)OCc2cc(C#N)ccc21,outcome,[1],inactive
same,Potency,[2],inactive
O=C1C(CCS(=O)c2ccccc2)C(=O)N(c2ccccc2)N1c1ccccc1 (configuration not stated),outcome,[1],inactive
same,Potency,[2],inactive
same,"activity change, negative = inhibition",[3]; [11],-0.885% and -5.88%
O=C1C(=O)c2ccccc2C(O)=C1C1CCC(c2ccc(Cl)cc2)CC1 (configuration not stated),outcome,[1],inactive
same,"activity change, negative = inhibition",[3]; [11],-25%
NC(N)=NCc1cccc(I)c1,outcome,[1],inactive
same,Potency,[2],12.6 µM (active)
same,"activity change, negative = inhibition",[3]; [11],-11.1% [at 38 µM]
CCCCCCCCNC(C)C(O)c1ccc(SC(C)C)cc1 (configuration not stated),outcome,[1],inactive
Nc1ccc(S(=O)(=O)Nc2cnc3ccccc3n2)cc1,Potency,[10],> 11.4 µM
same,outcome,[1],inactive
same,Potency,[2],inactive
same,"activity change, negative = inhibition",[3]; at 7.69 µM (top of the series),-24.5%
same,"activity change, negative = inhibition",[3]; at 17.2 µM (top of the series),-5.07%
O=C1C(O)=C(O)C(=O)C(O)=C1O,outcome,[1],inactive
same,Potency,[2],inactive
same,"activity change, negative = inhibition",[3]; [11],-6.65%
CCc1oc2ccccc2c1C(=O)c1cc(Br)c(O)c(Br)c1,Potency,[10],> 11.4 µM
O=C(O)CCc1nc2ccccc2[nH]1,Potency,[10],> 11.4 µM
same,outcome,[1],inactive
same,"activity change, negative = inhibition",[3]; [11],5.96% [at 7.69 µM]
